High-throughput results as filed in PubChem BioAssay.
PNC inhibitor: inhibitors of perinucleolar compartment assembly | PC3M PTB-GFP, PNC prevalence imaging, 16 h; stronger effect = lower value | activity change (PNC), negative = inhibition, % at 10 µM | 140,000 tested, 3.1% active | AID 2417;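 active = readout at or below -70, meaning at least 70% loss of cells showing the perinucleolar compartment, a nuclear body marking cancer cells; inconclusive = readout between -30 and a set limit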;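 note: plate controls were DMSO wells for no effect and camptothecin positive control wells for full effect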
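Read-out is percentage of cells bearing a perinucleolar compartment, from automated 20x imaging of fixed, Hoechst-stained PC3M PTB-GFP cells. Cells were seeded 4 h, then exposed 16 h to compound (23 nl of library stock) in duplicate plates.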
IMPase Li inh: cell-permeable IMPase inhibitors with lithium potentiation; 210,000 tested, 0.35% active; CHO-M1 cells, IP1 TR-FRET (IP-One), carbachol + lithium; Potency, µM (top dose mostly 59.4 µM), without a hit: top-dose activity, negative = IMPase inhibition, actives largely listed as inhibitors;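 note: IP1 builds up when IMPase is blocked and the TR-FRET signal falls; potency is the fitted concentration of half-maximal effect; plate controls were basal vehicle for no effect and high inhibitor control for full effect; nearly all actives have a fitted effect of over 50% in size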
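Lithium-sensitised IP1 accumulation assay; M1-expressing CHO cells treated 30 min at 37C with compound. Competitive antibody detection by time-resolved FRET followed a 10 min room-temperature lysis step.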
ALOX12 inhib: 12-hLO (ALOX12) enzyme inhibition; P18054; purified 12-hLO, xylenol orange hydroperoxide absorbance; Potency, µM (titrated, usually from 57.1 µM), inactives show top-dose activity change, negative = inhibition, most hits filed as inhibitors; 150,000 tested, 0.12% active; note: potency is the fitted concentration of half-maximal effect; nearly all actives have a fitted effect of over 55% in size
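Xylenol orange chromogenic assay: hydroperoxide from 12hLO oxidises Fe(II), giving red-shifted Fe(III)-XO absorbance. Conditions: 150 nM enzyme, 40 uM arachidonic acid, 25 mM Hepes pH 7.0, 0.01% Triton X-100, 30 min, room temperature.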
IMPase inh: cell-permeable inhibitors of inositol monophosphatase (IMPase) | P97697 | CHO-M1 cells, IP1 accumulation, HTRF TR-FRET ratio | 120,000 tested, under 10 active | inhibition (IP1 accumulation), % at 46.1 µM | AID 901; active = well fitted curve in the direction sought with a large enough effect in the signal ratio, not every such curve was filed as active; inconclusive = small, poorly fitted or top-dose-only effect, or a change in a side signal; inactive = no such curve, though single readings can be large or run the other way; the % refers to the signal ratio;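 note: cells stimulated with carbachol in lithium chloride buffer; plate controls were DMSO basal wells for no effect and reference inhibitor wells for full effect; higher means more IMPase inhibition seen as more IP1 and lower FRET ratio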
Target sequence (P97697 whole entry, looked up): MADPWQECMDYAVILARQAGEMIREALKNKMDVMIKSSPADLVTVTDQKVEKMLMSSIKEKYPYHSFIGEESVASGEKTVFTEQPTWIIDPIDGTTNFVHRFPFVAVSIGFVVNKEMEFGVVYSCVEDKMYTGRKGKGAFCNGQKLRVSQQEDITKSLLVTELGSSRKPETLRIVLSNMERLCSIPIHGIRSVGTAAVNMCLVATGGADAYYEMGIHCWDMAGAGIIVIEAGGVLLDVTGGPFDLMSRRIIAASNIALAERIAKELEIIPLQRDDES
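The IP-One HTRF competitive assay in carbachol-stimulated CHO-M1 cells quantifies cellular IP1. Compounds spanned up to 46 uM final, and activity is expressed as AC50 from concentration-response fits of the ratio and donor data.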
An asterisk follows results filed as active; ? = inconclusive; nt = not tested or not shown; [ ] = remark or other dose. Only a selection was taken, and hits are over-represented in it overall. Unless noted, calls come from the whole dose curve; as a rule, active = well fitted curve in the direction sought with a large enough effect; inconclusive = small, poorly fitted or top-dose-only effect, or another doubt; inactive = no such curve, though single readings can be large; an effect the other way counts as inactive or inconclusive. Unless noted, % is set by controls: 0 for no effect and ±100 for the full control effect.

SMILES | PNC inhibitor | IMPase Li inh | ALOX12 inhib | IMPase inh
O=C1C=CC(=O)C2=C1C1c3ccccc3C2c2ccccc21 | nt | 15% | ? | nt
Fc1ccc(N/N=C2/CC(c3ccccc3)Oc3ccccc32)c(F)c1 (stereo unspecified) | -94* | 14% | ? | nt
Cc1ccc2c(CC(=O)NCC(C)(C)N3CCOCC3)coc2c1 | nt | -5% | nt | nt
CCCCC(=O)Nc1ccc(NC(=O)CC)cc1OC | -84* | 10%[38.3 µM] | 6% | 4
Nc1nc2ccccc2n1/N=C/c1ccc([N+](=O)[O-])s1 | -83* | 2% | -3% | nt
Cc1c(C)c(C)c(CC2(C)CSC2)c(CC2(C)CSC2)c1C | nt | 5% | -5%[11.4 µM] | nt
CCCn1c(CN2CCCCC2C)nc2c1c(=O)n(C)c(=O)n2C (stereo unspecified) | -95* | 12%[38.3 µM] | 0% | 9
COC/C=C/C1=CC2=CC(=O)C(C)(OC(=O)CCc3ccccc3)C(=O)C2=CO1 (stereo unspecified) | nt | 7% | 7% | nt
O=C(CCN1C(=O)c2ccccc2C1=O)Nc1sc2c(c1C(=O)NCc1ccco1)CCCC2 | -114* | -7%[38.3 µM] | -9% | 7
Cc1ccccc1-n1c(SCC(=O)NC(N)=O)nc2sc(-c3ccccc3)cc2c1=O | 9 | 11µM* | -18% | nt
N#C[C@@H](Cc1ccc(O)c(O)c1)C(=O)N1CCc2ccccc21 | nt | nt | ? | 3
CN(Cc1ccccc1)C(=O)CSc1cc(=O)n(C)c2ccccc12 | nt | 5% | nt | nt
CC(C)(C)C(=O)NC(=S)NNC(=O)c1sc2ccccc2c1Cl | -112* | -3% | -2% | -4
Cc1ccc(-n2nc3c(n2)/C(=N/O)CC/C3=N\O)cc1 | -100* | 10% | -8% | 2
COc1ccc(C(=O)N/N=C/c2cccc3cccnc23)cc1 | 9 | 7%[38.3 µM] | 2% | 10
CCOc1cc(NC(=O)C2CCCO2)c(OCC)cc1NC(C)=O (stereo unspecified) | -94* | 6%[38.3 µM] | -6% | -3
Cc1cc2nc(-c3ccc(Br)cc3)cc(C(F)(F)F)n2n1 | nt | nt | nt | -9
CS(=O)(=O)Nc1ccc(Nc2c3ccccc3nc3ccccc23)cc1 | nt | 0% | -3%[11.4 µM] | nt
Cc1nc2ccccn2c1C(=O)N/N=C/c1ccccc1[N+](=O)[O-] | 2 | 0%[38.3 µM] | -3% | 1
C1CCCC1 | nt | 6% | -4% | nt
COC(=O)C1=C(C(=O)OC)[C@@H]2N(C)c3ccccc3[C@@]23C[C@@H](CO)N(C(=O)c2ccco2)C3=N1 | nt | -1% | 0%[11.4 µM] | nt
COc1ccc(/C(N)=N/OC(=O)C2CCC(=O)N2S(=O)(=O)c2ccc(C)cc2)cc1 (stereo unspecified) | -89* | 2% | -4% | nt
COC(=O)Cc1ccc(NC(=S)N2CCN(c3ccc(F)cc3)CC2)cc1 | -96* | 11% | -1% | 10
CC(NC(=O)c1cccs1)c1ccc2c(c1)OCO2 (stereo unspecified) | ? | 38%[38.3 µM] | 2% | 4
COc1cc(C2c3c(n[nH]c3C)C(=O)N2c2ccc(Br)cc2)ccc1O (stereo unspecified) | 32 | 21%[38.3 µM] | -7% | 1
SMILES | PNC inhibitor | IMPase Li inh | ALOX12 inhib | IMPase inh
CCC(=O)Nc1ccc(-c2cc(-c3ccccc3)nc(-c3ccc(NC(=O)CC)cc3)n2)cc1 | ? | 10µM* | -6% | ?
CCN(CC)CCNC(C(=O)Nc1ccc([N+](=O)[O-])cc1Br)c1ccccc1 (stereo unspecified) | -104* | 19% | -3% | nt
O=C(Cc1cccs1)N1CCN(C(=O)C2CCCO2)CC1 (stereo unspecified) | -120* | 1%[38.3 µM] | -5% | 8
COc1ccc(C2=NO[C@@H]3C(=O)N(c4ccc(C)cc4C)C(=O)[C@H]23)cc1OC | 12 | 4%[38.3 µM] | -7% | -4
CCN(CC)CCCC(C)NC(=O)c1ccc(Cc2nc3ccccc3[nH]2)cc1 (stereo unspecified) | nt | nt | -5% | nt
COc1ccc(C(=O)OCn2nnc3ccccc3c2=O)cc1 | nt | 6% | nt | nt
CC(=O)N1CCC2(CCCN(c3cccc(-c4ccccc4)c3)C2)CC1 | nt | 2% | -26% | nt
Cc1ccc(S(=O)(=O)N2CCN(C(=O)c3cc(=O)c4ccccc4o3)CC2)cc1 | nt | -9% | nt | nt
COc1ccc2cnn(CCOc3cc(C)ccc3C(C)C)c(=O)c2c1OC | -113* | 6% | -6% | nt
Cc1ccc(-c2csc(=Nc3cccnc3)n2CCCn2ccnc2)cc1C | -10 | 13% | -1% | nt
Cc1ccccc1N(CC(=O)O)S(C)(=O)=O | -104* | 1% | 4% | 5
O[C@@H]([C@H](O)[C@@H](O)CBr)[C@@H](O)CBr | nt | 1% | 1% | nt
Cc1cc2nc(CCN(Cc3cccnc3)C(=S)Nc3ccc(F)cc3)[nH]c2cc1C | 85 | -3%[38.3 µM] | -1% | 3
CC(=O)C1=C(C)NC(SCC(=O)c2ccccc2)=C(C#N)C1c1ccco1 (stereo unspecified) | 11 | 2%[38.3 µM] | -18% | 5
CS(=O)(=O)N1CCC2(CCCN(Cc3cc(C(F)(F)F)cc(C(F)(F)F)c3)C2)CC1 | nt | 21% | 0% | nt
COC(=O)Cn1c(=NC(=O)C(C)C)sc2c(C)cc(C)cc21 | 5 | 33%[38.3 µM] | -2% | ?
CCCCc1nc2c(c3c1C[C@H](C)OC3)CN(C(=O)COC)CC2 | nt | 9% | 1%[11.4 µM] | nt
O=C(Nc1ccccc1C(F)(F)F)c1cc(-c2ccccc2O)on1 | -100* | -2% | 3% | 2
Cc1ccccc1CSCCNC(=S)Nc1ccccc1 | nt | 4% | nt | nt
C=CCn1c(=S)[nH]c2scc(-c3cccs3)c2c1=O | nt | 11µM* | nt | nt
O=C(Nc1nnc(-c2ccccc2F)s1)Nc1ccccc1F | nt | 10µM* | nt | nt
COc1ccc(NC(=S)NNC(=O)c2cccs2)cc1 | -84* | -4% | -3% | nt
N#Cc1ccccc1NC(=O)Nc1ccc(Cl)cc1 | -109* | -4%[38.3 µM] | 1% | -2
Cn1cnnc1SCCC(=O)Nc1ccccc1 | 28 | nt | -2% | 4
COc1cccc(N/C=C/c2onc(C)c2[N+](=O)[O-])c1 | nt | 2% | nt | nt
O=C(O)C/C(=C\c1ccccc1)C(=O)O | nt | 8% | -3%[11.4 µM] | nt
CN(C)C(=O)c1ccc(-c2nc(N(C)C)c3ccccc3n2)cc1 | nt | 22% | 2% | nt
COc1cc2[nH]c(=O)n3nc(-c4ccccc4)nc3c2cc1OC | -100* | 16% | 3% | 1
